Assay results as given in PubChem BioAssay (NCATS).
Inconclusive results are not listed. A call without a number means that no potency is given here. The source made the active and inactive calls. Calls come from the whole dose curve; as a rule, active = well fitted inhibition curve with a large enough effect; inconclusive = small, poorly fitted or top-dose-only effect; inactive = flat fitted curve, though single readings scatter.

Tests used:
Assay in all cases: qHTS profiling for inhibitors of Plasmodium falciparum proliferation (AID 504749); note: nearly all actives have a fitted effect of over 60% in size
Conditions in all cases: P. falciparum in erythrocytes, SYBR Green DNA, 72 h; series mostly up to 28.7 µM
AA1029 = test system: AA1029
How it was run: (§1)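 Each compound contacts P. falciparum-infected red blood cells for 72 h at 37 C; lysis buffer (Tris, EDTA, saponin, Triton X, SYBR Green I) is added and fluorescence measured next morning; values normalized to controls.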

AS120 = test system: AS120
How it was run: as §1

ATS189 = test system: ATS189
How it was run: as §1

ATS95 = test system: ATS95
How it was run: as §1

C2A = test system: C2A
How it was run: as §1

CP185 = test system: CP185
How it was run: as §1

CP191 = test system: CP191
How it was run: as §1

CP192 = test system: CP192
How it was run: as §1

CP194 = test system: CP194
How it was run: as §1

CP201 = test system: CP201
How it was run: as §1

CP203 = test system: CP203
How it was run: as §1

CP211 = test system: CP211
How it was run: as §1

CP215 = test system: CP215
How it was run: as §1

CP217 = test system: CP217
How it was run: as §1

CP237 = test system: CP237
How it was run: as §1

CP238 = test system: CP238
How it was run: as §1

CP247 = test system: CP247
How it was run: as §1

CP250 = test system: CP250
How it was run: as §1

CP252 = test system: CP252
How it was run: as §1

CP256 = test system: CP256
How it was run: as §1
Potency is the fitted concentration of half-maximal effect.

Compound | Potency (AA1029) | Potency (AS120) | Potency (ATS189) | Potency (ATS95) | Potency (C2A) | Potency (CP185) | Potency (CP191) | Potency (CP192) | Potency (CP194) | Potency (CP201) | Potency (CP203) | Potency (CP211) | Potency (CP215) | Potency (CP217) | Potency (CP237) | Potency (CP238) | Potency (CP247) | Potency (CP250) | Potency (CP252) | Potency (CP256)
COc1cc2[nH]c(=O)[nH]c(=O)c2cc1OC | inactive | inactive | inactive | inactive | inactive | inactive | inactive | inactive | inactive | inactive | inactive | inactive | inactive | inactive | inactive | inactive | inactive | inactive | inactive | inactive
O=C(Oc1ccccc1C(=O)O)c1ccccc1O | inactive | inactive | inactive | inactive | inactive | inactive | inactive | inactive | inactive | inactive | inactive | inactive | inactive | inactive | inactive | inactive | inactive | inactive | inactive | inactive
O=C1NC(=O)[C@@]2(CCOc3ccc(F)cc32)N1 | inactive | inactive | inactive | inactive | inactive | inactive | inactive | inactive | inactive | inactive | inactive | inactive | inactive | inactive | inactive | inactive | inactive | inactive | inactive | inactive
O=C(O)CN1C(=O)c2cccc3cccc(c23)C1=O | inactive | inactive | inactive | inactive | inactive | inactive | inactive | inactive | inactive | inactive |  | inactive | inactive | inactive | inactive | inactive | inactive | inactive | inactive | inactive
CCOC(=O)c1ccc(O)cc1 | inactive | inactive | inactive | inactive | inactive | inactive | inactive | inactive | inactive | inactive | inactive | inactive | inactive | inactive | inactive | inactive | inactive | inactive | inactive | inactive
NS(=O)(=O)c1cc2c(cc1Cl)NC(CSCc1ccccc1)=NS2(=O)=O | inactive | inactive | inactive | inactive | inactive | inactive | inactive | inactive | inactive | inactive | inactive | inactive | inactive | inactive | inactive | inactive | inactive | inactive | inactive | inactive
C[C@H](N)[C@H](O)c1cccc(O)c1 | inactive | inactive | inactive | inactive | inactive | inactive | inactive | inactive | inactive | inactive |  | inactive | inactive | inactive | inactive | inactive | inactive | inactive | inactive | inactive
Cc1cc(CC(=O)O)n(C)c1C(=O)c1ccc(Cl)cc1 | inactive | inactive | inactive | inactive | inactive | inactive | inactive | inactive | inactive | inactive |  | inactive | inactive | inactive | inactive | inactive | inactive | inactive | inactive | inactive
C=Cc1c(C)c2cc3[nH]c(cc4nc(cc5nc(cc1[nH]2)C(C)=C5CCC(=O)O)C(CCC(=O)O)=C4C)c(C)c3C=C | inactive | inactive | inactive | inactive | inactive | inactive | inactive | inactive | inactive | inactive | inactive | inactive | inactive | inactive | inactive | inactive | inactive | inactive | inactive | inactive
C[C@H]1O[C@@H](n2cc(F)c(=O)[nH]c2=O)[C@H](O)[C@@H]1O | inactive | inactive | inactive | inactive | inactive | inactive | inactive | inactive | inactive | inactive | inactive | inactive | inactive | inactive | inactive | inactive | inactive | inactive | inactive | inactive
Cc1ncc(COP(=O)(O)O)c(C=O)c1O | inactive | inactive | inactive | inactive | inactive | inactive | inactive | inactive | inactive | inactive | inactive | inactive | inactive | inactive | inactive | inactive | inactive | inactive | inactive | inactive
Cc1cccc(C)c1NC(=O)CN(CC(=O)O)CC(=O)O | inactive | inactive | inactive | inactive | inactive | inactive | inactive | inactive | inactive | inactive |  | inactive | inactive | inactive | inactive | inactive | inactive | inactive | inactive | inactive
CCOc1ccc2ccccc2c1C(=O)N[C@@H]1C(=O)N2[C@@H]1SC(C)(C)[C@@H]2C(=O)O | inactive | inactive | inactive | inactive | inactive | inactive | inactive | inactive | inactive | inactive |  | inactive | inactive | inactive | inactive | inactive | inactive | inactive | inactive | inactive
O=Cc1ccccc1C=O | inactive | inactive | inactive | inactive | inactive | inactive | inactive | inactive | inactive | inactive | inactive | inactive |  | inactive | inactive | inactive | inactive | inactive | inactive | inactive
CC(C)(C)NCC(O)COc1ccc(NC(=O)NC2CCCCC2)cc1 (configuration not stated) | inactive | inactive | inactive | inactive | inactive | inactive | inactive | inactive | inactive | inactive | inactive | inactive | inactive | inactive | inactive | inactive |  | inactive | inactive | inactive
O=c1cc[nH]c(=S)[nH]1 | inactive | inactive | inactive | inactive | inactive | inactive | inactive | inactive | inactive | inactive | inactive | inactive |  | inactive | inactive | inactive | inactive | inactive | inactive | inactive
CCCCC(CC)COC(=O)c1ccccc1O (configuration not stated) | inactive | inactive | inactive | inactive | inactive | inactive | inactive | inactive | inactive | inactive | inactive | inactive | inactive | inactive | inactive | inactive | inactive | inactive | inactive | inactive
O=C(O)c1ccccn1 | inactive | inactive | inactive | inactive | inactive | inactive | inactive | inactive | inactive | inactive | inactive | inactive |  | inactive | inactive | inactive | inactive | inactive | inactive | inactive
CCCCN(CCCC)CC(O)c1cc(Cl)cc2c1-c1ccc(Cl)cc1/C2=C/c1ccc(Cl)cc1 (configuration not stated) | 0.0141 µM (active) | 0.01 µM (active) | 0.0126 µM (active) | 0.0126 µM (active) | 0.0447 µM (active) | 0.0316 µM (active) | 0.0282 µM (active) | 0.0478 µM (active) | 0.0478 µM (active) | 0.151 µM (active) | 0.019 µM (active) | 0.0536 µM (active) | 0.0426 µM (active) | 0.0355 µM (active) | 0.0112 µM (active) | 0.0282 µM (active) | 0.0398 µM (active) | 0.0282 µM (active) | 0.0355 µM (active) | 0.0794 µM (active)
Cc1cc(O)cc2c1O[C@](C)(CCC[C@H](C)CCC[C@H](C)CCCC(C)C)CC2 | inactive | inactive | inactive | inactive | inactive | inactive | inactive | inactive | inactive | inactive | inactive | inactive |  | inactive |  | inactive | inactive | inactive | inactive | inactive
C[C@@H]1CN(c2c(F)c(F)c3c(=O)c(C(=O)O)cn(C4CC4)c3c2F)C[C@H](C)N1 | inactive | inactive | inactive | inactive | inactive | inactive | inactive | inactive | inactive | inactive | inactive | inactive | inactive | inactive | inactive | inactive | inactive | inactive | inactive | inactive
CCC(=O)c1ccc(O)cc1 | inactive | inactive | inactive | inactive | inactive | inactive | inactive | inactive | inactive | inactive |  | inactive | inactive | inactive | inactive | inactive | inactive | inactive | inactive | inactive
CC(C)(C)C(=O)NCCCC(=O)O | inactive | inactive | inactive | inactive | inactive | inactive | inactive | inactive | inactive | inactive | inactive |  | inactive | inactive | inactive | inactive | inactive | inactive | inactive | inactive
Nc1ccc(S(=O)(=O)Nc2ccccc2)cc1 | inactive | inactive | inactive | inactive | inactive | inactive | inactive | inactive | inactive | inactive | inactive | inactive | inactive | inactive | inactive | inactive | inactive | inactive | inactive | inactive
Cc1cc(C(C#N)c2ccc(Cl)cc2)c(Cl)cc1NC(=O)c1cc(I)cc(I)c1O (configuration not stated) | inactive | inactive | inactive | inactive | inactive | inactive | inactive | inactive | inactive | inactive | inactive | inactive | inactive | inactive | inactive | inactive | inactive | inactive | inactive | inactive
O=c1[nH]c(=O)c2[nH]c(=O)[nH]c2[nH]1 | inactive | inactive | inactive | inactive | inactive | inactive | inactive | inactive | inactive | inactive | inactive | inactive | inactive | inactive | inactive | inactive | inactive | inactive | inactive | inactive
CC(O)CN(CCN(CC(C)O)CC(C)O)CC(C)O (configuration not stated) | inactive | inactive | inactive | inactive | inactive | inactive | inactive | inactive | inactive | inactive | inactive | inactive | inactive | inactive | inactive | inactive | inactive | inactive | inactive | inactive
Nc1ccc(S(=O)(=O)NC(=O)c2ccccc2)cc1 | inactive | inactive | inactive | inactive | inactive | inactive | inactive | inactive | inactive | inactive | inactive | inactive | inactive | inactive | inactive | inactive | inactive | inactive | inactive | inactive
CCOC(=O)[C@H](CCc1ccccc1)N[C@@H](C)C(=O)N1C(=O)N(C)C[C@H]1C(=O)O | inactive | inactive | inactive | inactive | inactive | inactive | inactive | inactive | inactive | inactive | inactive | inactive | inactive | inactive | inactive | inactive | inactive | inactive | inactive | inactive
